Screening data as filed in PubChem BioAssay.
TDP1 cell noCPT: qHTS for Inhibitors of human tyrosyl-DNA phosphodiesterase 1 (TDP1): qHTS in cells in absence of CPT. actives 15% (n = 420,000). Potency, µM (series often up to 46.2 µM), for inactives: top-dose activity change, negative = growth inhibition, usual class: inhibitors. DT40 Tdp1-/- hTDP1 cells, no CPT, ATP luminescence, 48 h; further: potency means the concentration at half of the fitted maximal effect; nearly all actives have a fitted effect of over 55% in size
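A cellular qHTS used chicken DT40 cells lacking endogenous Tdp1 but carrying stably transfected human TDP1. Compounds were applied without camptothecin, and cell growth kinetics were judged by ATP-dependent luminescence after ≥48 hr.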
HT1080 IDH1KD tx: HT-1080 IDH1 knockdown cell toxicity (counter line); HT-1080 IDH1 knockdown viability, ATP luminescence, 48 h; Potency, µM (series often up to 46.1 µM), for inactives: at the top dose activity, negative = toxicity, usual class: cytotoxic; actives 2% (n = 360,000); AID 686971;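 further: potency means the concentration at half of the fitted maximal effect; 0% = DMSO wells and -100% = cell-free medium wells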
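Assay cells: HT-1080 with IDH1 knockdown, 750 per well, RPMI/5% FBS. Exposure: 48 h at 37 °C following 2 h pre-incubation. Read: CellTiter-Glo luminescence; fitted concentration-response, curve class assigned.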
IL-1B inflam inh: inhibitors of inflammasome signaling (IL-1 beta secretion) | THP-1 LPS/ATP IL-1B secretion, AlphaLISA, 16 h; active compounds read low | AID 743279 | activity change, % at 57.5 µM | actives 4.7% (n = 360,000); in the data active means activity change below about -50%; inconclusive means mostly about -30% to -49%
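THP-1 cells pretreated 1 hr with compounds (up to 57.5 uM final), then stimulated with LPS (250 ng/mL final) plus ATP (1.25 mM final); secreted IL-1B measured by AlphaLISA after 16 hr, decreased signal indicating inhibition.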
uPA surface inh: blocks generation of uPA at the cell surface; cell surface uPA generation assay, qHTS; Potency, µM (series often up to 38.3 µM), inactives show at the top dose activity change, negative = inhibition, usual class: inhibitors; actives 0.31% (n = 330,000); active means well fitted inhibition curve with a large enough effect; inconclusive means small, poorly fitted or top-dose-only effect; inactive means no such curve, though single readings can be large or run the other way; tested in mouse RAW 264.7 cells; further: potency means the concentration at half of the fitted maximal effect; nearly all actives have a fitted effect of over 55% in size
HT1080NT lethal: kills 2HG-producing HT-1080-NT fibrosarcoma cells. HT-1080-NT fibrosarcoma viability, CellTiter-Glo ATP luminescence, 48 h. Potency, µM (titrated, usually from 46.1 µM), for the others: at the highest dose activity, negative = less viability, usual class: cytotoxic. actives 1.6% (n = 360,000). AID 686970;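 further: NT is the 2HG producing partner of a matched IDH1 knockdown line; potency means the concentration at half of the fitted maximal effect; 0% = DMSO-treated cells and -100% = media-only wells without cells; nearly all actives have a fitted effect of over 55% in size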
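Compounds were tested in concentration-response format on HT-1080-NT cells for 48 hours at 37 degrees C. Cell viability came from CellTiter-Glo luminescence; curves were classified by r2, response magnitude and activity.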
DT40 TDP1 CPT: DT40-hTDP1 cell growth loss with CPT | chicken DT40 Tdp1-/-;hTDP1 cells + 20 nM CPT, ATP luminescence, 48 h | Potency, µM (series often up to 46.2 µM), for inactives: at the highest dose activity change, negative = growth inhibition, most hits filed as inhibitors | actives 12% (n = 420,000); further: potency means the concentration at half of the fitted maximal effect; nearly all actives have a fitted effect of over 55% in size
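Cell growth measured by CellTiter-Glo luminescence after a minimum 48 h, 37 C compound exposure with 20 nM CPT in Tdp1-knockout DT40 cells stably expressing hTDP1, seeded 400/well; qHTS titration format.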
* marks the source's active call; other numbers are inactive results; [ ] = remark or other dose. Most compounds without a hit are left out; they make up all but 19% or so of the library. Unless noted, the call rests on the fitted dose curve; in most records, active means well fitted curve in the direction sought with a large enough effect; inconclusive means small, poorly fitted or top-dose-only effect, or another doubt; inactive means no such curve, though single readings can be large; an effect the other way counts as inactive or inconclusive. Unless noted, on the % scale 0 is the no-effect control and ±100 the full control effect.

Results for OCCNCC(O)CN1c2ccccc2Sc2ccccc21 (configuration not stated) ?
TDP1 cell noCPT: inconclusive; HT1080 IDH1KD tx: -27%; IL-1B inflam inh: inconclusive; uPA surface inh: -4%; HT1080NT lethal: inconclusive; DT40 TDP1 CPT: inconclusive

Results for O=C(NC(Cc1ccccc1)C(=O)O)OCc1ccccc1 (configuration not stated) ?
TDP1 cell noCPT: -3%; HT1080 IDH1KD tx: 1%; IL-1B inflam inh: 17; uPA surface inh: 17%; HT1080NT lethal: -9%; DT40 TDP1 CPT: -11%

How did CC(=O)c1cc(-c2ccc(F)cc2)n(CCC(=O)Nc2nc3ccc(C)cc3s2)c1C do in these assays?
TDP1 cell noCPT: 16µM*; DT40 TDP1 CPT: 26µM*

Results for COc1cccc(CN(C)C(=O)c2cc(S(=O)(=O)N3CCN(c4ccccc4)CC3)ccc2Cl)c1 ?
TDP1 cell noCPT: 16µM*; HT1080 IDH1KD tx: -4%; IL-1B inflam inh: -14; uPA surface inh: -4%; HT1080NT lethal: -1%; DT40 TDP1 CPT: 23µM*

Results for COc1cccc(/C=N/Nc2nc3ccccc3n3cnnc23)c1O ?
TDP1 cell noCPT: 5.8µM*; HT1080 IDH1KD tx: inconclusive; IL-1B inflam inh: -112*; uPA surface inh: -9%; HT1080NT lethal: -26%; DT40 TDP1 CPT: 5.8µM*

Results for O=C(CNc1ccc(F)cc1)N/N=C/c1c(O)ccc2ccccc12 ?
TDP1 cell noCPT: 9.2µM*; HT1080 IDH1KD tx: 10µM*; IL-1B inflam inh: 177; uPA surface inh: inconclusive; HT1080NT lethal: inconclusive; DT40 TDP1 CPT: 10µM*

What do the screens show for `CCCOc1ccccc1-c1nc(SCC(=O)c2ccccc2)n[nH]1`?
TDP1 cell noCPT: 18µM*; DT40 TDP1 CPT: 16µM*

Results for Cc1ccccc1-c1nc(SCC(=O)NCc2ccco2)c2c(=O)n(C)c(=O)n(C)c2n1 ?
TDP1 cell noCPT: 7%; DT40 TDP1 CPT: -24%

What do the screens show for `Nc1nc[nH]c(=O)c1N`?
TDP1 cell noCPT: -7%; DT40 TDP1 CPT: 0%

Results for Cn1c(OCC2CCCO2)nc2cc(-c3ccccc3)sc2c1=O (configuration not stated) ?
TDP1 cell noCPT: inconclusive; HT1080 IDH1KD tx: -3%; IL-1B inflam inh: 91; HT1080NT lethal: -2%; DT40 TDP1 CPT: 23µM*

Results for Cc1cc(=O)[nH]c(SCC(=O)Nc2cc(S(=O)(=O)N3CCCC3)ccc2Cl)n1 ?
TDP1 cell noCPT: 11%; HT1080 IDH1KD tx: -7%; IL-1B inflam inh: 35; uPA surface inh: 3%; HT1080NT lethal: -5%; DT40 TDP1 CPT: -19%

What do the screens show for `Cc1ccc(S(=O)(=O)N2CCOCC2)c2nsnc12`?
TDP1 cell noCPT: 0%; HT1080 IDH1KD tx: -1%; IL-1B inflam inh: -22; uPA surface inh: 3%; HT1080NT lethal: -1%; DT40 TDP1 CPT: -9%

What do the screens show for `Oc1ccccc1CN1CCCC(N2CCN(c3cccc(C(F)(F)F)c3)CC2)C1` (configuration not stated)?
TDP1 cell noCPT: inconclusive; HT1080 IDH1KD tx: -7%; IL-1B inflam inh: -29; uPA surface inh: 2%; HT1080NT lethal: -6%; DT40 TDP1 CPT: 18µM*

Results for Cc1ccc(-c2noc(COc3ccc(Br)c(C)c3)n2)cc1 ?
TDP1 cell noCPT: -12%; DT40 TDP1 CPT: -3%

Results for CCOC(=O)c1c(NC(=O)CN2CCCCC2)sc(CN(C)C)c1-c1ccccc1 ?
TDP1 cell noCPT: inconclusive; HT1080 IDH1KD tx: 12%; IL-1B inflam inh: -60*; uPA surface inh: -2%; HT1080NT lethal: 16%; DT40 TDP1 CPT: inconclusive

What do the screens show for `COc1ccc(N2CCN(CC(=O)Nc3nc(C)cs3)CC2)cc1`?
TDP1 cell noCPT: -5%; HT1080 IDH1KD tx: 15%; IL-1B inflam inh: 26; uPA surface inh: -3%; HT1080NT lethal: 20%; DT40 TDP1 CPT: 4%

How did CCOC(=O)C1=C(C(=O)OCC)N(CC)CCC1=O do in these assays?
TDP1 cell noCPT: -4%; HT1080 IDH1KD tx: -4%; IL-1B inflam inh: 10; uPA surface inh: 17%; HT1080NT lethal: -7%; DT40 TDP1 CPT: -9%

What do the screens show for `CCS(=O)(=O)c1ccc2oc(SCC(=O)Nc3ccc(OC)cc3OC)nc2c1`?
TDP1 cell noCPT: -30%; HT1080 IDH1KD tx: -2%; IL-1B inflam inh: 0; uPA surface inh: -1%; HT1080NT lethal: 2%; DT40 TDP1 CPT: -10%

Results for COc1ccc(N)cc1C#N ?
TDP1 cell noCPT: -3%; HT1080 IDH1KD tx: -1%; IL-1B inflam inh: 14; uPA surface inh: 8%; HT1080NT lethal: -1%; DT40 TDP1 CPT: inconclusive

Results for O=C1C[C@H]2[C@H](CO)[C@@H](OC(=O)c3ccc(-c4ccccc4)cc3)C[C@H]2O1 ?
TDP1 cell noCPT: 16µM*; HT1080 IDH1KD tx: -1%; IL-1B inflam inh: inconclusive; uPA surface inh: -5%; HT1080NT lethal: -2%; DT40 TDP1 CPT: inconclusive

Results for COc1ccc(NC(=O)Nc2nnc(-c3ccccc3SCc3ccccc3)s2)cc1 ?
TDP1 cell noCPT: 6.5µM*; HT1080 IDH1KD tx: -26%; IL-1B inflam inh: 19; uPA surface inh: 8%; HT1080NT lethal: -25%; DT40 TDP1 CPT: 18µM*

What do the screens show for `Cc1ccc(C(=O)N(c2ccccc2)C2CC(C)N(C(=O)c3ccco3)c3ccccc32)cc1` (configuration not stated)?
TDP1 cell noCPT: 4.6µM*; HT1080 IDH1KD tx: inconclusive; IL-1B inflam inh: -23; uPA surface inh: -7%; HT1080NT lethal: inconclusive; DT40 TDP1 CPT: 7.3µM*

Results for CCSc1nc2ccccc2c(=O)n1CCc1ccc(OC)c(OC)c1 ?
TDP1 cell noCPT: 12µM*; HT1080 IDH1KD tx: -16%; IL-1B inflam inh: -6; uPA surface inh: 7%; HT1080NT lethal: -5%; DT40 TDP1 CPT: 13µM*

How did CCOC(=O)[C@]12CCCC=C1N(CCc1ccc(OC)c(OC)c1)C(=O)[C@H](CC(=O)NCc1ccc(C)o1)C2 do in these assays?
TDP1 cell noCPT: 16µM*; HT1080 IDH1KD tx: 5%; IL-1B inflam inh: 4; HT1080NT lethal: 15%; DT40 TDP1 CPT: 13µM*
